Source: PubChem (National Center for Advancing Translational Sciences (NCATS))
In the library only some 19% were active in any assay of this set; here they are far more common.
KB-V1 cytotox = kills drug-selected multidrug resistant KB-V1 cells. KB-V1 MDR cells viability, CellTiter-Glo, 72 h. Potency, µM (highest dose often 46.1 µM), actives largely listed as cytotoxic. 400,000 tested, 3.4% active. AID 1347076; also: nearly all actives have a fitted effect of over 60% in size
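Luminescent ATP read-out (CellTiter-Glo, 10 min) measures survival of drug-selected KB-V1 MDR cells after 72 h, 37 degrees C compound exposure. Medium: phenol-red-free DMEM, 10% FBS. Values from fitted concentration-response curves.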
HT1080-NT tox = kills 2HG-producing HT-1080-NT fibrosarcoma cells | HT-1080-NT fibrosarcoma viability, CellTiter-Glo ATP luminescence, 48 h | Potency, µM (top dose mostly 46.1 µM), hits mostly cytotoxic | 360,000 tested, 1.6% active;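 also: NT is the 2HG producing partner of a matched IDH1 knockdown line; nearly all actives have a fitted effect of over 55% in size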
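750 cells/well, RPMI + 5% FBS; 2 h settle, compound pin-transfer, 48 h at 37 degrees C. CellTiter-Glo 10 min RT, luminescence. Normalized to DMSO and media-only wells.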
TDP1 cell CPT = growth inhibition of DT40 Tdp1-/-;hTDP1 cells with camptothecin (screen for TDP1 inhibitors); Potency, µM (highest dose often 46.2 µM), hits mostly inhibitors; AID 686979; chicken DT40 Tdp1-/-;hTDP1 cells + 20 nM CPT, ATP luminescence, 48 h; 420,000 tested, 12% active; also: nearly all actives have a fitted effect of over 55% in size
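Chicken DT40 Tdp1-/- cells stably complemented with human TDP1 were seeded at 400 cells/well in medium containing 20 nM camptothecin, exposed to pin-transferred compounds, and grown at 37 °C for at least 48 hr. Viability was read as ATP luminescence.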
TDP1 cell noCPT = qHTS for Inhibitors of human tyrosyl-DNA phosphodiesterase 1 (TDP1): qHTS in cells in absence of CPT | DT40 Tdp1-/- hTDP1 cells, no CPT, ATP luminescence, 48 h | Potency, µM (top dose mostly 46.2 µM), usual class: inhibitors | 420,000 tested, 15% active; also: nearly all actives have a fitted effect of over 55% in size
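Cells were dispensed at 400 per well, compounds added by pin tool, plates incubated ≥48 hr at 37 °C, then CellTiter-Glo added for 30 min at room temperature before luminescence reading. Line: DT40 Tdp1-/- complemented with hTDP1; camptothecin omitted.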
HT1080 IDH1KD tx = kills HT-1080 cells with IDH1 knockdown | AID 686971 | Potency, µM (highest dose often 46.1 µM), hits mostly cytotoxic | 360,000 tested, 2% active | HT-1080 IDH1 knockdown viability, ATP luminescence, 48 h
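Luminescent ATP read-out (CellTiter-Glo, 10 min at room temperature) after 48 h compound exposure at 37 °C gave viability of IDH1-knockdown HT-1080 cells. Activity was normalised to DMSO and cell-free wells, then fitted as concentration-response curves.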
KB-3-1 tox = kills parental KB-3-1 adenocarcinoma cells | 400,000 tested, 1.4% active | Potency, µM (series often up to 46.1 µM), most hits filed as cytotoxic | KB-3-1 viability, CellTiter-Glo ATP luminescence, 72 h; also: nearly all actives have a fitted effect of over 60% in size
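Multi-concentration cytotoxicity screen in KB-3-1 cells grown in DMEM lacking phenol red with 10% FBS. After 72 h at 37 °C with compound, ATP-dependent luminescence was recorded.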
Each line names hits and unclear results; the compound was inactive in the other large screens. Calls follow the shape of the dose curve; as a rule, active = well fitted curve in the direction sought with a large enough effect; inconclusive = small, poorly fitted or top-dose-only effect, or another doubt; inactive = no such curve, though single readings can be large; an effect the other way counts as inactive or inconclusive.

CCOC1(OCC)OC(c2ccccc2)=C(C#N)C(C=Cc2ccccc2)C1(OCC)OCC (configuration not stated)	KB-V1 cytotox inconclusive, TDP1 cell CPT inconclusive, TDP1 cell noCPT 20.6µM, KB-3-1 tox inconclusive
CC(C)C(=O)Nc1ccc(N2CCOCC2)c(S(=O)(=O)Nc2ccccc2Cl)c1	TDP1 cell CPT inconclusive, TDP1 cell noCPT 13µM, KB-3-1 tox inconclusive
O=C(C1CCCCC1)N1CCC2CC1c1cc(N3CCCCC3)ccc12 (configuration not stated)	TDP1 cell CPT 18µM, TDP1 cell noCPT 21µM
CC(C)Cc1ccc(CN2CCCC(NC(=O)c3cccc(-n4cnnc4)c3)C2)cc1 (configuration not stated)	KB-V1 cytotox inconclusive, HT1080-NT tox inconclusive, TDP1 cell CPT 21µM, TDP1 cell noCPT 23µM, HT1080 IDH1KD tx inconclusive
CCCCN(Cc1ccccc1)S(=O)(=O)c1ccc2c(c1)CCN2C(=O)C1CCC1	none (no result: HT1080-NT tox, HT1080 IDH1KD tx)
Cn1c2ccccc2c(=O)c2ccc(C#Cc3ccccn3)cc21	TDP1 cell CPT inconclusive, TDP1 cell noCPT inconclusive
